# Screening data: PubChem, National Center for Advancing Translational Sciences (NCATS)
# Compounds with a hit are over-represented: about 8% of the library has one in this group of screens.
# SARS PLP yeast: inhibitors of SARS-CoV papain-like protease in yeast. AID 485353. 330,000 tested, 0.19% active. S. cerevisiae expressing SARS-CoV PLpro, growth rescue. Potency, µM (doses to about 32.9 µM), usual class: activators; calls by dose curve; note: nearly all actives have a fitted effect of over 55% in size
# LASV entry inh: Lassa virus entry inhibition; Potency, µM (doses to about 37.9 µM), usual class: inhibitors; 300,000 tested, 1.2% active; AID 540256; Lassa virus pseudotype entry inhibition, cell reporter; calls by dose curve; tested in HEK293 cells; note: nearly all actives have a fitted effect of over 50% in size
# HCMV antiviral: inhibitors of human cytomegalovirus | HFF cells, HCMV-luciferase reporter, 72 h; active compounds read low | activity change, negative = inhibition, % at 57.5 µM | 410,000 tested, 4.5% active; in the data active = activity change below about -60%; inconclusive = no clear call, values can overlap the other calls; inactive = above about -39%
#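 Inhibition of viral replication was scored as loss of reporter luminescence in HFFs infected with HCMV-luciferase (MOI 1 PFU/cell) for 72 h; compounds tested at 2 doses, normalized to buffer and Salinomycin controls.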
# HCV inh: HCV inhibition; Huh7.5.1 HCVcc-Cre infection, luciferase reporter, 44 h; Potency, µM (highest dose often 41.8 µM), most hits filed as inhibitors; 340,000 tested, 3.4% active; active = well fitted inhibition curve with a large enough effect; inconclusive = small, poorly fitted or top-dose-only effect, or another doubt; inactive = no such curve, though single readings can be large or run the other way
#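 Infectious HCVcc-Cre (~0.5 moi) was added to cells just after compound, with cells seeded 4 h earlier at 1,000 per well. Luciferase activity after 44 h culture reported infection; substrate was incubated 15 min at room temperature before reading.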
# MARV entry inh: inhibitors of Marburg virus binding or cell entry | 300,000 tested, 1.8% active | Potency, µM (titrated, usually from 37.8 µM), usual class: inhibitors | Marburg virus pseudotyped entry inhibition, cell reporter; calls by dose curve; tested in HEK293 cells
# FMDV inh: antivirals against foot and mouth disease virus. FMDV antiviral cell-based qHTS. AID 1159524. 410,000 tested, 1.2% active. Potency, µM (series often up to 57.9 µM), most hits filed as inhibitors; calls by dose curve; tested in HEK293T cells; note: read-out not given here; nearly all actives have a fitted effect of over 45% in size
# Numbers stand for hits; i = inactive; ? = inconclusive; nt = no result given; ! = a repeat was not active.
SMILES,SARS PLP yeast,LASV entry inh,HCMV antiviral,HCV inh,MARV entry inh,FMDV inh
CCCc1nc(SCC(=O)N2CCC(Cc3ccccc3)CC2)c2c(=O)n(C)c(=O)n(C)c2n1,i,nt,i,10µM!,i,?
CCc1nn2c(=O)cc(COC(=O)c3ccccc3NC(=O)c3cccs3)nc2s1,nt,i,i,nt,nt,i
Cc1ccc(C(=O)NCC(=O)NC2CCCCCC2)cc1,i,i,-97,i,i,i
CC(=O)Nc1ccc(S(=O)(=O)NCC2CCC(C(=O)N3CCCCCC3)CC2)cc1 (stereo not drawn),i,3.5µM,i,i,i,i
CCOC(=O)C(NCc1ccccc1NC(=O)OC(C)(C)C)c1nnnn1Cc1ccccc1 (stereo not drawn),nt,nt,i,nt,nt,nt
COc1ccc(NC(=O)c2nc[nH]c2C(=O)N[C@@H](CC(C)C)C(=O)OC(C)(C)C)cc1,i,nt,-78.3,i,nt,i
CC(=O)N1CCN(c2ccc(NCc3cccc(C)c3)cc2)CC1,i,nt,-77,nt,nt,?
CC(C)C[C@H](NC(=O)c1[nH]cnc1C(=O)N[C@@H](Cc1ccccc1)C(=O)OC(C)(C)C)C(=O)OC(C)(C)C,i,nt,-88.5,?,nt,i
O=C(CCn1cnc2ccccc2c1=O)Nc1ccc(Cl)c(Cl)c1,i,i,-74,i,i,i
NC(=O)C1CCN(C(=O)CN2C(=O)c3ccccc3S2(=O)=O)CC1,i,i,i,i,i,i
O=C1COc2ccc(C(=O)CCl)cc2N1,i,i,i,?,?,25.1µM
Cc1cccc2cc(C#N)c(SCC(=O)NNC(=O)Cc3ccccc3)nc12,i,i,-63.0,i,?,i
CC(Sc1nc(NC(C)(C)C)nc(N(C)C)n1)C(=O)Nc1ccccc1 (stereo not drawn),i,nt,-60.8,i,i,?
Cc1cc(OCC(=O)Nc2ccc(N3CCN(C(=O)c4ccco4)CC3)cc2)cc(C)c1Cl,i,i,i,?,i,6.31µM
COc1ccc(C(=O)Nc2nnc(S(=O)(=O)N3CCN(c4ccc(C)cc4)CC3)s2)cc1,nt,i,i,nt,nt,i
Cc1nn(C)c2c1c(C(F)(F)F)cc(=O)n2C(C)C(=O)Nc1ccccc1F (stereo not drawn),nt,i,i,nt,nt,?
CC(C)c1ccc(Nc2nccc(-c3cnn4ncccc34)n2)cc1,nt,11.2µM,nt,nt,nt,nt
C/C(=N\NC(=O)c1n[nH]c2c1CCC2)c1ccco1,i,?,-65.1,i,?,i
CCN(N=O)c1ccc(C=C2C=Cc3ccccc32)cc1,nt,4µM,i,i,?,i
Cc1ccc(CNC(=O)O[C@H]2CC[C@@]34CCCN3C(=O)CCC[C@H]4[C@H]2Cc2ccccc2)cc1,nt,nt,i,nt,nt,nt
N=c1ccn(Cc2cccc(F)c2)cc1,i,i,?,3.2µM,i,?
Cc1ccc(C(=O)N2N=C(c3cccc(NS(C)(=O)=O)c3)CC2c2cccs2)cc1 (stereo not drawn),i,nt,-60,?,nt,i
CCc1c(C)sc2c1CCN(C(=O)Nc1cc(C)cc(C)c1)C2c1ccccc1 (stereo not drawn),nt,i,i,nt,nt,i
O=C(NCc1ccc2c(c1)OCO2)[C@@H]1[C@@H](CO)[C@@H]2Cn3c(cccc3=O)[C@H]1N2Cc1cccnc1,nt,nt,i,nt,nt,nt
CN(C)CC[C@H](c1ccc(Cl)cc1)c1ccccn1,nt,nt,nt,nt,5.62µM!,nt
SMILES,SARS PLP yeast,LASV entry inh,HCMV antiviral,HCV inh,MARV entry inh,FMDV inh
Cc1ccc(S(=O)(=O)NCC2CCC(C(=O)NCCCN3CCCC3=O)CC2)cc1 (stereo not drawn),i,i,-62,i,i,i
CC(C(=O)Nc1ccc(OC(F)(F)F)cc1)N1Cc2ccccc2C1=O (stereo not drawn),nt,i,i,nt,nt,i
Cc1ccc(S(=O)(=O)N(C)C)cc1NC(=O)c1cc(C(C)(C)C)nn1Cc1ccccc1,i,nt,i,5.6µM,nt,?
CCCn1c2ccccc2c2cnn(CC(=O)N3CCCC(C)C3)c(=O)c21 (stereo not drawn),nt,i,-61.8,nt,nt,i
CCOc1ccc(CC(=O)Nc2c(C(=O)c3ccccc3)oc3ccc(OC)cc23)cc1OCC,nt,i,i,nt,i,i
COc1ccc(-n2c(Cc3cccn3C)nnc2SCC(=O)N2CCCc3ccccc32)cc1,i,i,i,nt,i,i
CCc1nn2c(=O)cc(COC(=O)c3ccc(NC(=O)COc4ccc(C)cc4)cc3)nc2s1,nt,?,i,nt,nt,i
CC(C)n1c(=S)[nH]c2cc(Cl)ccc21,i,nt,-72.0,i,nt,i
COc1ccc(OC)c(N=c2ssnc2Cl)c1,i,i,i,i,i,i
